Paper PMC7862700, “An all-to-all approach to the identification of sequence-specific readers for epigenetic DNA modifications on cytosine”

Legend:
Experiment in all cases: DAPPL (digital affinity profiling via proximity ligation, sequencing); 10 mM Tris-HCl pH 7.5, 50 mM NaCl, 1 mM DTT, 4% glycerol, room temperature, 30 min; GST-TFs on glutathione beads, 16-mer random dsDNA library, 0.1% formaldehyde crosslink after washing; high values mean tight binding
Details in all cases: protein: recombinant; tags: N-terminal GST; dsDNA, one strand shown
[1] = target: T1, FLI1 (Homo sapiens, UniProt Q01543 1-452)
T1 sequence: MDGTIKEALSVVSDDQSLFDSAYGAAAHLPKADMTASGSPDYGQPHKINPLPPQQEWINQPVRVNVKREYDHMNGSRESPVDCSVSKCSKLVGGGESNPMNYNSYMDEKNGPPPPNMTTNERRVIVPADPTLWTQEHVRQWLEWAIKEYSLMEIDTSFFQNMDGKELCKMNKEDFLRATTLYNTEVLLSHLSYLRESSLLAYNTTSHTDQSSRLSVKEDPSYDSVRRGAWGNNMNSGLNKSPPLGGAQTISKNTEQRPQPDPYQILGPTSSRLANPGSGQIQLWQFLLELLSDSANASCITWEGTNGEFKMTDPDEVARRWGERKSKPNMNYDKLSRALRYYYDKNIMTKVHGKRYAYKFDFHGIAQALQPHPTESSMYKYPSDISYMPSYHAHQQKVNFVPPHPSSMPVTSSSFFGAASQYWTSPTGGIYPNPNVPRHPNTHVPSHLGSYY
Method in brief: (§1)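 Sequencing on an Illumina NextSeq500 followed washing, crosslinking with 0.1% formaldehyde, proximity ligation (BsaI/T4 ligase, 1 h, 37 °C) and PCR amplification of pools that had been incubated for 30 min at room temperature with 200 nmole of a random double-stranded 16-mer DNA library in Tris/NaCl/DTT/glycerol buffer. Each pool held DNA-barcoded human transcription factors, expressed in yeast as GST fusions and captured on glutathione beads, plus a tag-only sample. Binding signal is a hexamer's read frequency for a factor divided by its frequency in the tag-only sample.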

[2] = target: T2, ELK1 (Homo sapiens, UniProt P19419 1-428)
T2 sequence: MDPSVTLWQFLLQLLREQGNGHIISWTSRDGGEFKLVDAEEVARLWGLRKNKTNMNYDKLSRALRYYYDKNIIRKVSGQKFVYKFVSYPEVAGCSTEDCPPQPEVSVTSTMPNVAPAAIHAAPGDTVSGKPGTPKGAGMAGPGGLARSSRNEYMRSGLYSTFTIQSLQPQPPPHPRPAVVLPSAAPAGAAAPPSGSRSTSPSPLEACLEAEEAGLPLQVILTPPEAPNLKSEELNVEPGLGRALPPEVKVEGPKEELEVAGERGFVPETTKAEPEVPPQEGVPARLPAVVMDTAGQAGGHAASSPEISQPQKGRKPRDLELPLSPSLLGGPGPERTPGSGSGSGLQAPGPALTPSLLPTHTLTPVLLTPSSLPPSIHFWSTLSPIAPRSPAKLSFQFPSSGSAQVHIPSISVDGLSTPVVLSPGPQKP
Method in brief: as §1

[3] = target: T3, GABPA (Homo sapiens, UniProt Q06546 1-454)
T3 sequence: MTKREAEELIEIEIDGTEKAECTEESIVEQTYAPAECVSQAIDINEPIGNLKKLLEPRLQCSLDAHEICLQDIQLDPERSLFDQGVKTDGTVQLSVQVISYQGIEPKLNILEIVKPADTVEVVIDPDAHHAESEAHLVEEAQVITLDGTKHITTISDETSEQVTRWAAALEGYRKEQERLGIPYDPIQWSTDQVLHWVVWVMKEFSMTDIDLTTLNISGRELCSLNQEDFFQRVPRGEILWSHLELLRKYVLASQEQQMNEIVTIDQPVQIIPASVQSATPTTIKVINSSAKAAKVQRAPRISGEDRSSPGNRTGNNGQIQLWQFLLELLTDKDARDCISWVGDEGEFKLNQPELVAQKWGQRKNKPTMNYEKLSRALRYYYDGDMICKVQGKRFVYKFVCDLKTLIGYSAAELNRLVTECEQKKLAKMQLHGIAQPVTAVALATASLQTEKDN
Method in brief: as §1

[4] = target: T4, ERG (Homo sapiens, UniProt P11308 1-479)
T4 sequence: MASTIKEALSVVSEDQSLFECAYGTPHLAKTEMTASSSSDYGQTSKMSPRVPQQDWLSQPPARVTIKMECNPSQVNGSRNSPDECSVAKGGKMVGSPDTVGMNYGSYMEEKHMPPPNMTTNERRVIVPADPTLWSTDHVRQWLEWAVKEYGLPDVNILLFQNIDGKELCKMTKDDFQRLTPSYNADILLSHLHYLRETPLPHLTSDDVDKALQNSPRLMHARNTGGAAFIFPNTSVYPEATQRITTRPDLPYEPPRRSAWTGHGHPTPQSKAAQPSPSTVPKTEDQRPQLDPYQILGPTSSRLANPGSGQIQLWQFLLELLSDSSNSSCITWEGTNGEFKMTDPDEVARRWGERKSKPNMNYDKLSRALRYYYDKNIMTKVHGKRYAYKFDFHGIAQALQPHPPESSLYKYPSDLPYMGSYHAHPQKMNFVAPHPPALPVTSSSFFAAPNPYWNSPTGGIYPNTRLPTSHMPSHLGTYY
Method in brief: as §1

[5] = target: ELF1 (Homo sapiens, UniProt P32519 1-619)
Method in brief: as §1

[6] = target: T5, EHF (Homo sapiens, UniProt Q9NZC4 1-300)
T5 sequence: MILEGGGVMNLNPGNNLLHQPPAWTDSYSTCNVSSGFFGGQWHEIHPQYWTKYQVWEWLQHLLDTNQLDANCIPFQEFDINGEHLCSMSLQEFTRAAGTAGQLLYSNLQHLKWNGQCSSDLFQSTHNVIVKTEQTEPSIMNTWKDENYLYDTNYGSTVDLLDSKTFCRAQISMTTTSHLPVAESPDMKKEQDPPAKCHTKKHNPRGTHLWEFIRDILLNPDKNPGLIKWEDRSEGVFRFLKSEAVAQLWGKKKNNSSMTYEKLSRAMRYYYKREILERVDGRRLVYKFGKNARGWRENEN
Method in brief: as §1

[7] = target: SPI1 (Homo sapiens, UniProt P17947 1-270)
Method in brief: as §1

[8] = target: SPIB (Homo sapiens, UniProt Q01892 1-262)
Method in brief: as §1

[9] = target: T6, ELK3 (Homo sapiens, UniProt P41970 1-407)
T6 sequence: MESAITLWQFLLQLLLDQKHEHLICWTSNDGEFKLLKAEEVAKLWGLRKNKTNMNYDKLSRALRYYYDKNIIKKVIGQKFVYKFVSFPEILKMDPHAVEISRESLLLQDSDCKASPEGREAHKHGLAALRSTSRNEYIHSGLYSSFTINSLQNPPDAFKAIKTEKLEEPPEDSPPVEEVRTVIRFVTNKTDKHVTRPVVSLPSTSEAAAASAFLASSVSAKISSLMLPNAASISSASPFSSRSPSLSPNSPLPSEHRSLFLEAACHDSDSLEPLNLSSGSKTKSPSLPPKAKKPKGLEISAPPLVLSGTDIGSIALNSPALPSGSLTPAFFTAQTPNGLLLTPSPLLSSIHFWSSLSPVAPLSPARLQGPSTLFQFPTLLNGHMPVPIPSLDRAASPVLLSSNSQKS
Method in brief: as §1

[10] = target: T7, FEV (Homo sapiens, UniProt Q99581 1-238)
T7 sequence: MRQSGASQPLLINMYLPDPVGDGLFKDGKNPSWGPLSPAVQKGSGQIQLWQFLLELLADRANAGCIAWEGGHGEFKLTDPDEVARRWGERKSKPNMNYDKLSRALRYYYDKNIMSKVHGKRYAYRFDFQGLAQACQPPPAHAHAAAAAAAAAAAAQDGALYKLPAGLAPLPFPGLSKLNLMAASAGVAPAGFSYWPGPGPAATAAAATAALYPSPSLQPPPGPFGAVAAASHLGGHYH
Method in brief: as §1

[11] = target: ETV5 (Homo sapiens, UniProt P41161 1-510)
Method in brief: as §1

[12] = target: T8, SPIC (Homo sapiens, UniProt Q8N5J4 1-248)
T8 sequence: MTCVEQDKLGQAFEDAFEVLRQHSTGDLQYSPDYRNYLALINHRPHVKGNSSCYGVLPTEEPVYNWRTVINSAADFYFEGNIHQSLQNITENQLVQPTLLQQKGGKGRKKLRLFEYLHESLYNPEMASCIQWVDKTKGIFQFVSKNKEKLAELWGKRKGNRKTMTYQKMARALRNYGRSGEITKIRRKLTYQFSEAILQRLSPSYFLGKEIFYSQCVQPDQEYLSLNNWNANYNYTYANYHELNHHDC
Method in brief: as §1

[13] = target: ELF4 (Homo sapiens, UniProt Q99607 1-663)
Method in brief: as §1

[14] = target: T9, ELK4 (Homo sapiens, UniProt P28324-2 1-405)
T9 sequence: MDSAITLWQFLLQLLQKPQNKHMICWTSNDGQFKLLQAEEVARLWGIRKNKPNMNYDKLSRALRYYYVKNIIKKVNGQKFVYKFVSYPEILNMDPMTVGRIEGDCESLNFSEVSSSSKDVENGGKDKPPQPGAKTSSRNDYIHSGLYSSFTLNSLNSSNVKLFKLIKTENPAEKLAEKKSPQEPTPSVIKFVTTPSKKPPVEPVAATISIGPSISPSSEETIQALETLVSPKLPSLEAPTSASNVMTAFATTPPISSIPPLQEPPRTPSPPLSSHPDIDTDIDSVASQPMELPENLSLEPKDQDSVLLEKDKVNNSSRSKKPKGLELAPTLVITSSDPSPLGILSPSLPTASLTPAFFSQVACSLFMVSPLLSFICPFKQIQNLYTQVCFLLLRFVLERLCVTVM
Method in brief: as §1

[15] = target: T10, ETV2 (Homo sapiens, UniProt O00321 1-342)
T10 sequence: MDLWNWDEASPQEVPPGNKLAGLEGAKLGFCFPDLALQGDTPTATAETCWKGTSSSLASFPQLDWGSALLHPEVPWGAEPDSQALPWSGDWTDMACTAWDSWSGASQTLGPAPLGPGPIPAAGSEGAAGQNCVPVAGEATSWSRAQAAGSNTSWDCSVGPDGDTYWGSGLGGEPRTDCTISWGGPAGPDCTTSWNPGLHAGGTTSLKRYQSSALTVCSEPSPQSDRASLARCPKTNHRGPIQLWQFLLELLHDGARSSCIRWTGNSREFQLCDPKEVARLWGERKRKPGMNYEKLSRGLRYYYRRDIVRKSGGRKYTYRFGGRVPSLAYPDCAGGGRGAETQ
Method in brief: as §1

[16] = target: T11, ELF3 (Homo sapiens, UniProt P78545 1-371)
T11 sequence: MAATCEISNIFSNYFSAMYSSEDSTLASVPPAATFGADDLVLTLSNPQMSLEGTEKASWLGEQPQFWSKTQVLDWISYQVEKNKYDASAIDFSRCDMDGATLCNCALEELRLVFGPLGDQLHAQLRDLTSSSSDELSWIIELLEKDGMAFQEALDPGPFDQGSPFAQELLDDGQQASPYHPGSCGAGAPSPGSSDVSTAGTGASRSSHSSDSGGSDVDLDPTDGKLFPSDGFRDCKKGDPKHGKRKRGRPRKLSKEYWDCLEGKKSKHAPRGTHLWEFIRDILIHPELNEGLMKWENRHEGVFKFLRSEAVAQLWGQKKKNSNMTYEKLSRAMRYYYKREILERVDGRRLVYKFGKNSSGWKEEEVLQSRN
Method in brief: as §1

[17] = target: ETV1 (Homo sapiens, UniProt P50549 1-477)
Method in brief: as §1

Chain of SPIB (Q01892 whole entry): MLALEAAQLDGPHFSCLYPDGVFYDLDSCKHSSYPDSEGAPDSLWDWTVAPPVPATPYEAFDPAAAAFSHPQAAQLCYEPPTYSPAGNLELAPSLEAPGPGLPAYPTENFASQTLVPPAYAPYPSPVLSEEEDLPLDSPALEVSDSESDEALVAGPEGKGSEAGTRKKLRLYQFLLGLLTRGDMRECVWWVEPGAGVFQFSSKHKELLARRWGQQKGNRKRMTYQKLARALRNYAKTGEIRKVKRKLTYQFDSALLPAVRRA
Chain of ELF4 (Q99607 whole entry): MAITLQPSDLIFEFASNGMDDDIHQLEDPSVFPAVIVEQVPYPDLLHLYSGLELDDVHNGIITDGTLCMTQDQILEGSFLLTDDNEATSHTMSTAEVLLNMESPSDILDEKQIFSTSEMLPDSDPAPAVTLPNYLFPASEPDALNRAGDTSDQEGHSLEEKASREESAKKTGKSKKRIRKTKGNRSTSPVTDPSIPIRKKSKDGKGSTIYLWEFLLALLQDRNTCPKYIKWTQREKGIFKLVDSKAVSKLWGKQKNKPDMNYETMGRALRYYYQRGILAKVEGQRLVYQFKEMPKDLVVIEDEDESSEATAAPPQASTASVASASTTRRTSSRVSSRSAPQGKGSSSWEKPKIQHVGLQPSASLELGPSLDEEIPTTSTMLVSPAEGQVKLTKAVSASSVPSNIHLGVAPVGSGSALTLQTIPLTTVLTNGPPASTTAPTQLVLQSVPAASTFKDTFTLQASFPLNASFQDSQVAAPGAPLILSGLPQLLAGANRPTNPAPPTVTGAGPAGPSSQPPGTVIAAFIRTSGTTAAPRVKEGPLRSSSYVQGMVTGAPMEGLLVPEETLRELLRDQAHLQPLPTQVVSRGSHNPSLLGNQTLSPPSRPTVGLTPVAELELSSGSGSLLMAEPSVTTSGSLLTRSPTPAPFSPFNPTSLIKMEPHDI
Chain of ELF1 (P32519 whole entry): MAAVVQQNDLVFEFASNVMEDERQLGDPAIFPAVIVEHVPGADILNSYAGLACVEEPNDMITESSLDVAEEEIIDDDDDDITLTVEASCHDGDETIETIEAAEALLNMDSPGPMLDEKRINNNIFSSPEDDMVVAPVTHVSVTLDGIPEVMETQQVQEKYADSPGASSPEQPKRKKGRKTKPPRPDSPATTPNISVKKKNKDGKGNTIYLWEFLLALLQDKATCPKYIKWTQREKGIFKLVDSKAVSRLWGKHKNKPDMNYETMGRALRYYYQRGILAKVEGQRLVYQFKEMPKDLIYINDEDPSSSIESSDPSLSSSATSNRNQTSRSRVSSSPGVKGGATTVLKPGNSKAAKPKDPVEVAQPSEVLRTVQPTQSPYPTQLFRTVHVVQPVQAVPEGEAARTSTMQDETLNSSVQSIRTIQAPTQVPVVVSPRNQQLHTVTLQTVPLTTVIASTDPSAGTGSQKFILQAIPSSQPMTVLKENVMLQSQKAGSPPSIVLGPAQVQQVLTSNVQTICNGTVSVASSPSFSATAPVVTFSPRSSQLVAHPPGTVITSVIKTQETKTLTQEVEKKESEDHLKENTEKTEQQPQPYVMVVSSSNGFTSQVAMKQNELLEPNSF
Chain of ETV1 (P50549 whole entry): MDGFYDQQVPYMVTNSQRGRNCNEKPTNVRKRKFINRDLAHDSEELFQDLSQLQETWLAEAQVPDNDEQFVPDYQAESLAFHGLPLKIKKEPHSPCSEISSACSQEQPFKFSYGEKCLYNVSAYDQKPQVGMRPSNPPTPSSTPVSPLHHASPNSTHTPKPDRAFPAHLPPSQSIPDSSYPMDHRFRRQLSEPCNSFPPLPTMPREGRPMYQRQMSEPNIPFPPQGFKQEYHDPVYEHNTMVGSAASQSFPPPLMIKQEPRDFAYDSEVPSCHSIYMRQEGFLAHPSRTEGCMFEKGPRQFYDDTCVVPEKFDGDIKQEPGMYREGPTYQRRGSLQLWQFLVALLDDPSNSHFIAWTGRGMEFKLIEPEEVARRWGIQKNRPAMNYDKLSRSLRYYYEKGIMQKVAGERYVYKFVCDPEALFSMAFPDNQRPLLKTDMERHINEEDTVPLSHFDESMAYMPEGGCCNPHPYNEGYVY
Chain of ETV5 (P41161 whole entry): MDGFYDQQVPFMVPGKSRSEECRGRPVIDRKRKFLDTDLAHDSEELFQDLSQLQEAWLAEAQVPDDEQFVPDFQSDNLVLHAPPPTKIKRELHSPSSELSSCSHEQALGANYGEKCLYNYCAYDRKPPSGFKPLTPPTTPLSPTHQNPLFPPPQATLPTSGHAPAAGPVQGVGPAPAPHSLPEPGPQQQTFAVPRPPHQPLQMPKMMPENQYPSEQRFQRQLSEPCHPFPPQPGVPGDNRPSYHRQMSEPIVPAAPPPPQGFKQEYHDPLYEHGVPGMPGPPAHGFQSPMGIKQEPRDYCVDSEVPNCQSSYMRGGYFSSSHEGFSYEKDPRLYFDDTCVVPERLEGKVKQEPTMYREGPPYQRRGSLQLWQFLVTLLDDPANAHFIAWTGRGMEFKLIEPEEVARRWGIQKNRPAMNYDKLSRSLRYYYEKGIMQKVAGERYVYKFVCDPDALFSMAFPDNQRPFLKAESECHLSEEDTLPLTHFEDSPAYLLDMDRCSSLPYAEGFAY

Sequence | binding signal [1] | binding signal [2] | binding signal [3] | binding signal [4] | binding signal [5] | binding signal [6] | binding signal [7] | binding signal [8] | binding signal [9] | binding signal [10] | binding signal [11] | binding signal [12] | binding signal [13] | binding signal [14] | binding signal [15] | binding signal [16] | binding signal [17]
TACCGG | 1.52 fold enrichment (6-mer frequency, TF over GST control) | 1.55 fold enrichment (6-mer frequency, TF over GST control) | 1.52 fold enrichment (6-mer frequency, TF over GST control) | 1.77 fold enrichment (6-mer frequency, TF over GST control) | 1.53 fold enrichment (6-mer frequency, TF over GST control) | 1.67 fold enrichment (6-mer frequency, TF over GST control) | 1.43 fold enrichment (6-mer frequency, TF over GST control) | 1.61 fold enrichment (6-mer frequency, TF over GST control) | 1.56 fold enrichment (6-mer frequency, TF over GST control) | 2.1 fold enrichment (6-mer frequency, TF over GST control) | 1.68 fold enrichment (6-mer frequency, TF over GST control) | 1.43 fold enrichment (6-mer frequency, TF over GST control) | 1.51 fold enrichment (6-mer frequency, TF over GST control) | 1.4 fold enrichment (6-mer frequency, TF over GST control) | 1.5 fold enrichment (6-mer frequency, TF over GST control) | 1.78 fold enrichment (6-mer frequency, TF over GST control) | 1.73 fold enrichment (6-mer frequency, TF over GST control)
CACCAC | 1.15 fold enrichment (6-mer frequency, TF over GST control) | 1.2 fold enrichment (6-mer frequency, TF over GST control) | 1.23 fold enrichment (6-mer frequency, TF over GST control) | 1.18 fold enrichment (6-mer frequency, TF over GST control) | 1.18 fold enrichment (6-mer frequency, TF over GST control) | 1.11 fold enrichment (6-mer frequency, TF over GST control) | 1.18 fold enrichment (6-mer frequency, TF over GST control) | 1.14 fold enrichment (6-mer frequency, TF over GST control) | 1.06 fold enrichment (6-mer frequency, TF over GST control) | 1.19 fold enrichment (6-mer frequency, TF over GST control) | 1.1 fold enrichment (6-mer frequency, TF over GST control) | 1.3 fold enrichment (6-mer frequency, TF over GST control) | 1.13 fold enrichment (6-mer frequency, TF over GST control) | 1.22 fold enrichment (6-mer frequency, TF over GST control) | 1.14 fold enrichment (6-mer frequency, TF over GST control) | 1.24 fold enrichment (6-mer frequency, TF over GST control) | 1.16 fold enrichment (6-mer frequency, TF over GST control)
CCTGCC | 1.17 fold enrichment (6-mer frequency, TF over GST control) | 1.34 fold enrichment (6-mer frequency, TF over GST control) | 1.25 fold enrichment (6-mer frequency, TF over GST control) | 1.3 fold enrichment (6-mer frequency, TF over GST control) | 1.31 fold enrichment (6-mer frequency, TF over GST control) | 1.39 fold enrichment (6-mer frequency, TF over GST control) | 1.28 fold enrichment (6-mer frequency, TF over GST control) | 1.43 fold enrichment (6-mer frequency, TF over GST control) | 1.13 fold enrichment (6-mer frequency, TF over GST control) | 1.33 fold enrichment (6-mer frequency, TF over GST control) | 1.34 fold enrichment (6-mer frequency, TF over GST control) | 1.28 fold enrichment (6-mer frequency, TF over GST control) | 1.28 fold enrichment (6-mer frequency, TF over GST control) | 1.14 fold enrichment (6-mer frequency, TF over GST control) | 1.26 fold enrichment (6-mer frequency, TF over GST control) | 1.27 fold enrichment (6-mer frequency, TF over GST control) | 1.26 fold enrichment (6-mer frequency, TF over GST control)
